In the supplement of paper PMC11732987, “Enantioselective OTUD7B fragment discovery through chemoproteomics screening and high-throughput optimisation” (Communications Chemistry, 2025):

Legend:
Assay in all cases: log2 ratio of Biotin-Ahx-Ub-VS probe labelling (fragment/DMSO); higher = less target engagement (more negative = stronger competition), active = hit call of the paper (q ≤ 0.05, log2 ratio ≤ -1)
Conditions in all cases: compound concentration: 200 uM; treatment time: 3 h
[1] = biological target: T1, USP19 (UniProt O94966)
T1 sequence (whole entry): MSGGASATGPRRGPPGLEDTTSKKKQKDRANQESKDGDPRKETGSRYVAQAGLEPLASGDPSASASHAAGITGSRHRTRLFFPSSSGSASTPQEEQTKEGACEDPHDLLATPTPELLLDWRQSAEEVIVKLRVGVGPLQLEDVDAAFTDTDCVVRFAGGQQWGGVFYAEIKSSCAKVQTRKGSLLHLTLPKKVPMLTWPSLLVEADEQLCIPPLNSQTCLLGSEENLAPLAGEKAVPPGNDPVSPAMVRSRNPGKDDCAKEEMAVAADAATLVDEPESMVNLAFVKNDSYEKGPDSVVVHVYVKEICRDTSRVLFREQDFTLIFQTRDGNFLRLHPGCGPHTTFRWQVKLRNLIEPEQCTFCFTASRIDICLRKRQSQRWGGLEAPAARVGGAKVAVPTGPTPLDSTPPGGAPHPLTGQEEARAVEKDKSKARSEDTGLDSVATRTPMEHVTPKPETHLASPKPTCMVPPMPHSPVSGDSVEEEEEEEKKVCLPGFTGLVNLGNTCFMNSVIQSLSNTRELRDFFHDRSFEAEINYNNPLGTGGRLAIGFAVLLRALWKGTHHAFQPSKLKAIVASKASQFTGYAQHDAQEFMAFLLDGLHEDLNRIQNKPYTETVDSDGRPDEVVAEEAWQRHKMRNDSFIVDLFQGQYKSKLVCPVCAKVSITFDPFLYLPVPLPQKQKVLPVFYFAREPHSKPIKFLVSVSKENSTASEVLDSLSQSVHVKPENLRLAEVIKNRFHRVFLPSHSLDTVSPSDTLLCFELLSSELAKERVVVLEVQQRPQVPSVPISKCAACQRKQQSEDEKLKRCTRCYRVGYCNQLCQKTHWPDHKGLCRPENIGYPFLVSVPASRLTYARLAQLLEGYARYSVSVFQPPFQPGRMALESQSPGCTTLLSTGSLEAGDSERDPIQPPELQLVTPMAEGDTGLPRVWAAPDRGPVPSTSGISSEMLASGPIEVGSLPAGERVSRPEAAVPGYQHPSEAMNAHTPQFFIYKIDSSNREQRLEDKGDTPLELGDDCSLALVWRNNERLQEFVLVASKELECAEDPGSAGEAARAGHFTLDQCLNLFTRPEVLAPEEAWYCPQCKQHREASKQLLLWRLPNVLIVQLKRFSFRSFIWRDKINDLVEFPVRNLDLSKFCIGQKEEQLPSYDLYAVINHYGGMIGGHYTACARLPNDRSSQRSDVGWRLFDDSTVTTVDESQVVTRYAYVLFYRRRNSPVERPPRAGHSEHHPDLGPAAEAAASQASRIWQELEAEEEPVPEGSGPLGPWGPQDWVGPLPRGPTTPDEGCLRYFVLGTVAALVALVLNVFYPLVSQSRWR
Outline: (§1)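 Labelling with Biotin-Ahx-Ub-VS (0.5 µM final, 1 h) followed a 3 h triplicate treatment of HEK293T lysate (495 µg per sample, Tris/CHAPS/IGEPAL buffer with protease inhibitors) with fragment at 200 µM or vehicle. Labelled DUBs were NeutrAvidin-enriched, digested with LysC and trypsin, and run by diaPASEF LC-MS/MS. The values, average log2 fragment/vehicle ratios by unpaired t-test, come from global-median-normalised Spectronaut label-free quantities. Proteins with ≥2 unique peptides were used.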

[2] = biological target: T2, USP22 (UniProt Q9UPT9)
T2 sequence (whole entry): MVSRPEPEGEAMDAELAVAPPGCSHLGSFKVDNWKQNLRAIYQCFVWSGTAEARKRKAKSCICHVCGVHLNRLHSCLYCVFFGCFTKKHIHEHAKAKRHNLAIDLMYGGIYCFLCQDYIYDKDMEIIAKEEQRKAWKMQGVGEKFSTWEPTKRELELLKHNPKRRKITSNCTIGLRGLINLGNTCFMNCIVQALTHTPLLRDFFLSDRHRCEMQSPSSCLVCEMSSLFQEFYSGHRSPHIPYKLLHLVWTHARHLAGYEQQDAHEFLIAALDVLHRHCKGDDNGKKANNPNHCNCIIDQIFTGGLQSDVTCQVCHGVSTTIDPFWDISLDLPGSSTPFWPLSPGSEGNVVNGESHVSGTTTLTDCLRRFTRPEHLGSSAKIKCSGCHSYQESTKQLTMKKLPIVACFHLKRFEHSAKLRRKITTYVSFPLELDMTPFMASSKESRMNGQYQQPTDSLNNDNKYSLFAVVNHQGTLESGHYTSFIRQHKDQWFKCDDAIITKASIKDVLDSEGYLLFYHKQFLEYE
Outline: as §1

[3] = biological target: USP24 (UniProt Q9UPU5)
Sequence of USP24 (Q9UPU5 whole entry): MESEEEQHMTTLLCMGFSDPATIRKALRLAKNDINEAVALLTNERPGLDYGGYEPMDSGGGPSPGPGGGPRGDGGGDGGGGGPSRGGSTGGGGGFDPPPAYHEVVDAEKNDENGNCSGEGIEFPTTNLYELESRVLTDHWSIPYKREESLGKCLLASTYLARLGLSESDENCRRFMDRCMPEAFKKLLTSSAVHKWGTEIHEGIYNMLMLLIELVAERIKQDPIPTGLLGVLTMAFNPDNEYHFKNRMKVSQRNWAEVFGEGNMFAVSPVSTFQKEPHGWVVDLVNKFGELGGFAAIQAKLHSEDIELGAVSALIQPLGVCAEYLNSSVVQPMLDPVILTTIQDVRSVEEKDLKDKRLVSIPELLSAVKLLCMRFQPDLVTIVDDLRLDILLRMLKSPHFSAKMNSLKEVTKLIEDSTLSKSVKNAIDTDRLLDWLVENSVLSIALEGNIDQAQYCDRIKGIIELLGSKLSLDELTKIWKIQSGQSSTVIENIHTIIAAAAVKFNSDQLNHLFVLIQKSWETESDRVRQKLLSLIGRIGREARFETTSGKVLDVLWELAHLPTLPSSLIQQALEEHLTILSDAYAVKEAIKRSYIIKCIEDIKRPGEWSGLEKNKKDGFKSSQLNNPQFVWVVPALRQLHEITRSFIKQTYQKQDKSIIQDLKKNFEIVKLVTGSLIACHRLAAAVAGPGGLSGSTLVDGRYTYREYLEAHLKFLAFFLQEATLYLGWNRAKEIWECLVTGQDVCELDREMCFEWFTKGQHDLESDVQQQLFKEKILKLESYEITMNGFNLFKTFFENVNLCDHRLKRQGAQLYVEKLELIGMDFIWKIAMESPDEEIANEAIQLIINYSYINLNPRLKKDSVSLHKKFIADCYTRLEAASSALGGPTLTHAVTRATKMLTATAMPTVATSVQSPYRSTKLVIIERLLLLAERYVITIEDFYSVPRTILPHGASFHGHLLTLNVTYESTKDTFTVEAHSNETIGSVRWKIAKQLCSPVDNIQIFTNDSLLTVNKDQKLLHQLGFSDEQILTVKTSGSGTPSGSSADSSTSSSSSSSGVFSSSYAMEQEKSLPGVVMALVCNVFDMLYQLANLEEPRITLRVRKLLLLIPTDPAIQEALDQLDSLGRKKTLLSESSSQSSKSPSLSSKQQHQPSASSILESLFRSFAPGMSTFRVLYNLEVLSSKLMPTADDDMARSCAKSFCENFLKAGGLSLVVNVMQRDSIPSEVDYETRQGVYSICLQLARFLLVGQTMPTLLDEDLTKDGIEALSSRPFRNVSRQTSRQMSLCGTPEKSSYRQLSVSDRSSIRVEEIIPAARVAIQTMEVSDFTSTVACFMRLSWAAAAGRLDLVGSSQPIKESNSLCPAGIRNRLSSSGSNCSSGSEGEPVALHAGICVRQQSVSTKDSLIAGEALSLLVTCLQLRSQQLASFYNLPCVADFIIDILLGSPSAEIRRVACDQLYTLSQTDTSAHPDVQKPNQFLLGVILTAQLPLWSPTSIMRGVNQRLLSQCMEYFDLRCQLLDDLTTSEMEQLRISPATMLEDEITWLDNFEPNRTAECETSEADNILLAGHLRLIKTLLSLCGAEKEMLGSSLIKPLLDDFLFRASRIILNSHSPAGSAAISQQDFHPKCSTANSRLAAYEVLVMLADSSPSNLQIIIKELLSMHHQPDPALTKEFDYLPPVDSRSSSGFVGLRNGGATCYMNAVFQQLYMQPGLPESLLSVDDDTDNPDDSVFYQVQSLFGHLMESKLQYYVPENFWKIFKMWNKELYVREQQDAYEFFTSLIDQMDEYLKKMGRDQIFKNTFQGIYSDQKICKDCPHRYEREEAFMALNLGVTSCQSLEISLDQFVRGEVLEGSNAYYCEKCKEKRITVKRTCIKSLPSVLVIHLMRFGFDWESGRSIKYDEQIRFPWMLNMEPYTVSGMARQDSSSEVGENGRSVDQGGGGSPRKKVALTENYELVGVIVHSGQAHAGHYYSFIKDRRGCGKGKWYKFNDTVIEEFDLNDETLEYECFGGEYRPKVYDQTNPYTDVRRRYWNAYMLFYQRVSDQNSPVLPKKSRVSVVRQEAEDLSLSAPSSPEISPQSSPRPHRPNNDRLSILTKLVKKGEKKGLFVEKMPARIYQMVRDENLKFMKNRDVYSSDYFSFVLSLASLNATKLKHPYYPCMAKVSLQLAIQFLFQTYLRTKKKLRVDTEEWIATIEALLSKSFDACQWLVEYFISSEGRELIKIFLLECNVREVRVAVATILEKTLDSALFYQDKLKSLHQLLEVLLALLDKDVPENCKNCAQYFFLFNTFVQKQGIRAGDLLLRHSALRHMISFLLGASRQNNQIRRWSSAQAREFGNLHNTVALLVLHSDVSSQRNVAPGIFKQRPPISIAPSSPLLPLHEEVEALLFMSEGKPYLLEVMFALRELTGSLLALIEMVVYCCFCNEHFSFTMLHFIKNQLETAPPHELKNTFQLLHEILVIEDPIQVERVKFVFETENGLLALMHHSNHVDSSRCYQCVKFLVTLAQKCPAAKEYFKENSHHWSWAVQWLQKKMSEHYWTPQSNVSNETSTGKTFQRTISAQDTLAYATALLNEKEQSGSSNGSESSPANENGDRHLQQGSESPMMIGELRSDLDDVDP
Outline: as §1

[4] = biological target: T3, USP25 (UniProt Q9UHP3)
T3 sequence (whole entry): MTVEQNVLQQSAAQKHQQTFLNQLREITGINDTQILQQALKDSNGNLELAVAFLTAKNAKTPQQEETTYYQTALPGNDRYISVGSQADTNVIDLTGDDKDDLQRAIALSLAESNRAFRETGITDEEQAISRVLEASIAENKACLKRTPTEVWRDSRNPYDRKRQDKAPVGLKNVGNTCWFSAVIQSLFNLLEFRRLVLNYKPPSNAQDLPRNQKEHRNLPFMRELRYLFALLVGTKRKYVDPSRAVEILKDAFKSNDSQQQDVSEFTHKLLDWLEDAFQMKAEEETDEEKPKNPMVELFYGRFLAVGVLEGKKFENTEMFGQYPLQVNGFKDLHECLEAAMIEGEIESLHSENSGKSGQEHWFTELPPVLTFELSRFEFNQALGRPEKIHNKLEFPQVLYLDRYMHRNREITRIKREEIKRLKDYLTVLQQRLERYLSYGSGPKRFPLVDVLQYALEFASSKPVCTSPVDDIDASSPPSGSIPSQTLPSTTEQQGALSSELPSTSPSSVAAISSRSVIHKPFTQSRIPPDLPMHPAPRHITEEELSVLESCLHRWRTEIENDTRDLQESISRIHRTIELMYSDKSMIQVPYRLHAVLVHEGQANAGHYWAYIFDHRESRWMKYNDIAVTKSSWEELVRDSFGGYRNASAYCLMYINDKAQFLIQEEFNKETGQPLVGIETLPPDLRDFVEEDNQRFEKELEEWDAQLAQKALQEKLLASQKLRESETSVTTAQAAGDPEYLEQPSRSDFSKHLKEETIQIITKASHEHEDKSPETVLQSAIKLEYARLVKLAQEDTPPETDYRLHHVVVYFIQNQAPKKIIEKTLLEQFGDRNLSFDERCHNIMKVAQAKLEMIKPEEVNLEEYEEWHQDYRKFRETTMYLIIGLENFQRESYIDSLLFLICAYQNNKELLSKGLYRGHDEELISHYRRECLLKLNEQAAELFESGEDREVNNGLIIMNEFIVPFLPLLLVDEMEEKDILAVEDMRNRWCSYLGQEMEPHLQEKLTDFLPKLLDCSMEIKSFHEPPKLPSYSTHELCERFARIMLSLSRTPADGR
Outline: as §1

[5] = biological target: T4, USP28 (UniProt Q96RU2)
T4 sequence (whole entry): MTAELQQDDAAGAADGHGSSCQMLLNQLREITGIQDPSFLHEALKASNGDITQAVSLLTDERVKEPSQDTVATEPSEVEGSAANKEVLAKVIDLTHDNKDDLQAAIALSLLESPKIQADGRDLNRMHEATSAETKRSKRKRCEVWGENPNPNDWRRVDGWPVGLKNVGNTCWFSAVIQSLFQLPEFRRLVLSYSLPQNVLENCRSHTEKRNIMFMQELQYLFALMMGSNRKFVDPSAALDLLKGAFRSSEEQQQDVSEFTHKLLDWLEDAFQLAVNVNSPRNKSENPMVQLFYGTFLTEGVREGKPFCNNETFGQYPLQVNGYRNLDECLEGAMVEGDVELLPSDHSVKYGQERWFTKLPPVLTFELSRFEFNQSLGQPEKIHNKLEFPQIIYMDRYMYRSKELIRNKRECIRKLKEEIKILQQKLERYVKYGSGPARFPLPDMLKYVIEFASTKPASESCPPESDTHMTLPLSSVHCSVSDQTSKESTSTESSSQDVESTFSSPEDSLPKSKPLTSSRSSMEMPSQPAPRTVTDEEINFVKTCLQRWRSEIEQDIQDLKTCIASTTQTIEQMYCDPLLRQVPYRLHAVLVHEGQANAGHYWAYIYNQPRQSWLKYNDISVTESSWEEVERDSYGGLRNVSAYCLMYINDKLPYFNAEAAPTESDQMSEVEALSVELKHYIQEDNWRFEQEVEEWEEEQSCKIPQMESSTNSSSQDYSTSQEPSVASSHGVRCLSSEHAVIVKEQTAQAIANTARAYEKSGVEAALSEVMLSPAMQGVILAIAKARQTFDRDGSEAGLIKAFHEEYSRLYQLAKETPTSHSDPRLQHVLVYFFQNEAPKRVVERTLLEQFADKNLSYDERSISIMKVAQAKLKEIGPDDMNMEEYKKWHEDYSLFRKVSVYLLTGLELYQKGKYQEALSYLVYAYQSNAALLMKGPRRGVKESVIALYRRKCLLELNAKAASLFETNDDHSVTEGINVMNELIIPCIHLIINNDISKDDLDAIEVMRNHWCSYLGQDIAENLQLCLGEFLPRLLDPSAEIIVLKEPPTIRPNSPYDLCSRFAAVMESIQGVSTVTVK
Outline: as §1

Measured: log2 ratio of Biotin-Ahx-Ub-VS probe labelling

Cc1cccc(C(CNC(=O)CCl)N2CCOCC2)c1.Cl (stereo not given)
inactive: [1] 0.101 | [2] -0.00636 | [3] 0.135 | [4] -0.355 | [5] -0.0645
